# Screening results from PubChem BioAssay.
# Hits are enriched below; roughly 10% of the tested compounds scored in any of these assays.
# GLS inhibitor = qHTS for Inhibitors of Glutaminase (GLS). 410,000 tested, 0.21% active. Potency, µM (titrated, usually from 45.5 µM), for inactives: top-dose activity change, negative = inhibition, hits mostly inhibitors. GLS enzymatic activity, qHTS titration. Glutaminase kidney isoform, mitochondrial (Homo sapiens), O94925; also: % is scaled to controls: 0 for no effect and ±100 for the full control effect
#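 Two-point fluorescence kinetic (t0, 30 min RT) for hKGA; glutamate detected via glutamate oxidase–HRP–Amplex Red. Substrate: 1 mM L-glutamine solution; buffer 45 mM KH2PO4, pH 8.2.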
# BAZ2B block = qHTS Assay for Inhibitors of BAZ2B; 360,000 tested, 4.4% active; AID 504333, 2011; AlphaScreen BAZ2B-H3K14Ac peptide displacement; Potency, µM (titrated, usually from 114 µM), for inactives: at the highest dose activity change, negative = inhibition, hits mostly inhibitors; also: % is scaled to controls: 0 for no effect and ±100 for the full control effect; nearly all actives have a fitted effect of over 60% in size
#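 Complex of BAZ2B and biotin-H3K14Ac (50 nM apiece) forms over 30 min at RT, then faces library compounds up to 110 uM for another 30 min; AlphaScreen beads added, 20 min dark incubation, luminescence read.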
# HP1b chromo inh = HTS for Inhibitors of HP1-beta Chromodomain Interactions with Methylated Histone Tails | AlphaScreen HP1-beta / biotin-H3K9me3 peptide binding | AID 540317, 2011 | 390,000 tested, 0.56% active | Chromobox protein homolog 1 (Homo sapiens), P83916 | Potency, µM (titrated, usually from 114 µM), for the others: top-dose activity change, negative = inhibition, actives largely listed as inhibitors; also: nearly all actives have a fitted effect of over 70% in size
#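 Compound inhibition of the preformed complex between 50 nM HP1-beta and 50 nM biotinylated H3K9me3 peptide was read by AlphaScreen. Buffer was PBS pH 7.4 with 0.01% Tween-20. Incubations ran 30 min at room temperature, with 10 ug/mL donor/acceptor beads.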
# JMJD2A Tudor = qHTS Assay for Inhibitors of JMJD2A-Tudor Domain. Potency, µM (top dose mostly 114 µM), without a hit: at the top dose activity change, negative = inhibition, most hits filed as inhibitors. Lysine-specific demethylase 4A (Homo sapiens), O75164. AlphaScreen JMJD2A-Tudor / H3K4me3 peptide binding. 390,000 tested, 4.4% active; also: % is scaled to controls: 0 for no effect and ±100 for the full control effect; nearly all actives have a fitted effect of over 50% in size
# Target sequence (O75164 whole entry, looked up, the tested form may be a part): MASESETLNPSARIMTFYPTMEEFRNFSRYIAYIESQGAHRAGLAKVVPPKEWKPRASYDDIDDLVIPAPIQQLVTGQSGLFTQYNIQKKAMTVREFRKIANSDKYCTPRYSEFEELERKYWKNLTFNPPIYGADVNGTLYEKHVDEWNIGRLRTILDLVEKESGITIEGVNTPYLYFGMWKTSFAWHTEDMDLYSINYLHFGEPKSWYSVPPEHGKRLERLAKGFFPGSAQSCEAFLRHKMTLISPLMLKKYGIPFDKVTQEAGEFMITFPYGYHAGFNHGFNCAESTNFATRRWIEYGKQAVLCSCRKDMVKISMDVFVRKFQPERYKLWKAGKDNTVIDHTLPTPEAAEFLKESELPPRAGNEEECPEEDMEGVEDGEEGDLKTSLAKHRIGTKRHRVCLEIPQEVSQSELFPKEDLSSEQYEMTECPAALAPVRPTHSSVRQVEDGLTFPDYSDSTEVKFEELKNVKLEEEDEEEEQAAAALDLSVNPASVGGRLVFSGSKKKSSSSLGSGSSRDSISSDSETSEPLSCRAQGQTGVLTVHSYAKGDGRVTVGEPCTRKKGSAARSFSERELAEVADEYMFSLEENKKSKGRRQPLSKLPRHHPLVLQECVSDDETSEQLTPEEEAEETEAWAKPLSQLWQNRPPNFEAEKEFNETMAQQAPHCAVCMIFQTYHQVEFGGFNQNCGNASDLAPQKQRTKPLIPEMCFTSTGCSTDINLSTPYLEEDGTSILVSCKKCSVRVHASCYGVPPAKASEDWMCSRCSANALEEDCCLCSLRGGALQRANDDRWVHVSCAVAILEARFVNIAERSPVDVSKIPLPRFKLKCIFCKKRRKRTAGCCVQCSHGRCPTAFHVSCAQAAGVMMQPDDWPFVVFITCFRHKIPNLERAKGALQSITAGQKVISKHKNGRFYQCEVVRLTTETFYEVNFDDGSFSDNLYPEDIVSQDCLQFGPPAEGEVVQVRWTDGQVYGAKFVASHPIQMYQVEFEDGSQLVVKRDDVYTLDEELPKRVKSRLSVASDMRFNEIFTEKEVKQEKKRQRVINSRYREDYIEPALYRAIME
# G9a block = qHTS Assay for Inhibitors of Histone Lysine Methyltransferase G9a; Histone-lysine N-methyltransferase EHMT2 (Homo sapiens), Q96KQ7; G9a H3K9 monomethylation, AlphaScreen, 2 h; Potency, µM (doses to about 102 µM), without a hit: at the top dose activity, negative = inhibition, usual class: inhibitors; 350,000 tested, 8.8% active; AID 504332, 2011; also: % is scaled to controls: 0 for no effect and ±100 for the full control effect; nearly all actives have a fitted effect of over 75% in size
#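 Methyltransferase reactions run at room temperature for 2 h (20 nM enzyme, 500 nM biotin-H3K9 peptide, 20 uM SAM) after a 15 min compound preincubation; product detected by AlphaScreen beads and anti-H3K9me1 antibody.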
# Starred values were filed as active, the others as inactive; ? = inconclusive; / = not tested or not shown; [ ] = remark or other dose. Calls follow the shape of the dose curve; as a rule, active = well fitted curve in the direction sought with a large enough effect; inconclusive = small, poorly fitted or top-dose-only effect, or another doubt; inactive = no such curve, though single readings can be large; an effect the other way counts as inactive or inconclusive. Potency is read from the fitted curve at half-maximal effect.
SMILES,GLS inhibitor,BAZ2B block,HP1b chromo inh,JMJD2A Tudor,G9a block
O=C(Cc1ccc(-n2c(=S)[nH]c3ccccc3c2=O)cc1)N1CCC(N2CCCCC2)CC1,-4.4%,?,14.9%,-19.3%,50.1µM*
COc1ccccc1CNc1ccc(-c2nc(C)no2)cc1[N+](=O)[O-],-3.5%,-2.3%,52.3%,-6.0%,-25.7%[59 µM]
O=C(O)c1cccc(NC(=S)NC(NC(=O)c2cccc([N+](=O)[O-])c2)C(Cl)(Cl)Cl)c1 (centres undefined),8.5%,-38.4%,6.8%,-22.5%,50.1µM*
COc1ccccc1N1CCN(C(=O)COc2cccc3ccccc23)CC1,-2.2%,-28.9%,18.2%,-23.3%,28.1%
COc1ccc(CN2CCC(Cc3ccccc3)CC2)cc1OC,5.8%,?,?,20µM*,50.1µM*
CN(C(=O)CSc1cc(C(=O)c2nccn2C)c2ccccc2n1)c1ccccc1,-14.0%,?,16.5%,-33.8%,-5.8%
Cc1ccc(S(=O)(=O)N2CCOCC2)cc1NC(=O)COC(=O)CCc1c[nH]c2ccccc12,16.3%,/,-13.7%,-33.3%,/
COc1ccc(NC(=S)Nc2cccnc2)c(OC)c1,32.4%,-3.3%,16.2%,-2.0%,50.1µM*
Fc1cnc(N2CCN(c3ccccc3)CC2)nc1N1CCN(c2ccccc2)CC1,-1.1%,?,-0.2%,-26.7%,50.1µM*
CCOCCCNCc1cccc(OCc2ccc(F)cc2)c1,-8.0%,-7.2%,38.5%,5.6%,-14.4%[59 µM]
CC1=NN(c2ccc(C)cc2)C(=O)/C1=C/c1ccc(-c2cc([N+](=O)[O-])ccc2O)o1,-11.2%,2.4%,31.6µM*,31.6µM*,/
COc1cccc(OCCCCN2CC(C)OC(C)C2)c1 (centres undefined),-5.0%,?,?,6.31µM*,10µM*
Cc1nnc(NC(=O)c2ccc(S(=O)(=O)N3CCc4ccccc4C3)cc2)o1,4.0%,79.4µM*,39.3%,-29.8%,-25.5%
O=C(O)c1cccc(N/N=C/c2sc(N3CCOCC3)nc2-c2ccccc2)c1,14.3%,?,26.4%,-25.0%,?
O=[N+]([O-])c1ccc(Cl)c(/C=N/n2c(C3CCCCC3)n[nH]c2=S)c1,4.6%,-2.4%,2.8%,?,?
O=C(COC(=O)c1nc(Cl)ccc1Cl)NNC(=O)c1cccs1,12.9%,5.5%,33.8%,-6.1%,-12.3%[2.33 µM]
COC(=O)c1cccc(Cn2nc(C)c([N+](=O)[O-])c2C)c1,-12.0%,-14.6%,9.1%,50.1µM*,5.3%[59 µM]
Cn1nnc(NC(=S)NC(=O)Cc2ccccc2)n1,26.7%,35.5µM*,79.4µM*,22.4µM*,2.82µM*
CCOc1ccc2c(c1)C(C)=CC(C)(C)N2S(=O)(=O)c1ccc(F)cc1,-1.6%,-2.3%,51.7%,10.0%,-11.1%
Cc1nn(-c2ccccc2)c(C)c1C(=O)OCC(=O)Nc1ccccc1,3.9%,-2.2%,26.9%,-9.8%,-21.7%[59 µM]
Oc1ccc2ccccc2c1SSc1c(O)ccc2ccccc12,/,/,/,/,6.7µM*
CN1C(C(=O)Nc2ccc(C(=O)O)cc2)=C(O)c2ccccc2S1(=O)=O,29.0%,-28.5%,-5.5%,79.4µM*,?
CC12CCC(=O)N1C(C(=O)Nc1nnc(SCc3ccccc3F)s1)CS2 (centres undefined),29.5%,-25.0%,21.9%[57 µM],-20.3%,79.4µM*
Cc1cc(C)n(-c2nnc(C)n2/N=C/c2ccco2)n1,15.1%,9.7%,24.1%,-11.5%,7.0%
NC(=O)N/N=C/c1coc2ccc3ccccc3c2c1=O,5.7%,-4.5%,5.6%,1.4%,-26.2%
